Measured values taken from PubChem BioAssay AID1159580 (chemical genetic matrix, 2015).
Values joined by “and” are separate entries in the source; they are usually repeats but may differ in a detail not shown here. Equal values may be shown once. The campaign covered roughly 5,500 compounds. About 2,000 (36%) were called active. Not shown: some 18% with an inconclusive outcome. Cut-off read from the data, not from the text of the source: active = normalized growth mostly below about 0.91 (no sharp cut-off); inconclusive = no clear call, values can overlap the other calls; inactive = mostly above about 0.92. The list shows a part of the results.

Assay: chemical genetic growth profiling, strain panel (AID 1159580);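 note: tested at 20 µM; growth read once vehicle control cultures reached saturation at 30 °C; 1 = growth at the plate median or of vehicle wells; lower values mean less growth of the strain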
Conditions: growth OD

Measured: normalized growth

NCCS
inactive: S. cerevisiae deletion strains, locus YJR075W, strain HOC1, hits give low values 1.01 | S. cerevisiae deletion strains, locus YKL009W, strain mrt4, hits give low values 0.998 | S. cerevisiae deletion strains, locus YKL068W, hits give low values 1 | S. cerevisiae deletion strains, locus YKL085W, strain MDH1 (second series), hits give low values 1.01 | S. cerevisiae deletion strains, locus YKL085W, strain MDH1, hits give low values 1.01 | S. cerevisiae deletion strains, locus YKL160W, strain elf1, hits give low values 0.986 | S. cerevisiae deletion strains, locus YKL190W, strain CNB1, hits give low values 1.01 | S. cerevisiae deletion strains, locus YKR001C, strain vps1, hits give low values 1.01 | S. cerevisiae deletion strains, locus YKR026C, strain gcn3, hits give low values 0.947 | S. cerevisiae deletion strains, locus YKR091W, strain srl3, hits give low values 0.991 | S. cerevisiae deletion strains, locus YLL001W, strain dnm1, hits give low values 1 | S. cerevisiae deletion strains, locus YLL026W, hits give low values 0.996 | S. cerevisiae deletion strains, locus YLL041C, strain sdh2, hits give low values 0.998 | S. cerevisiae deletion strains, locus YLR027C, strain aat2, hits give low values 0.984 | S. cerevisiae deletion strains, locus YLR039C, strain RIC1, hits give low values 1.05 | S. cerevisiae deletion strains, locus YLR058C, strain SHM2, hits give low values 1.02 | S. cerevisiae deletion strains, locus YLR102C, strain apc9, hits give low values 1.01 | S. cerevisiae deletion strains, locus YLR113W, strain HOG1, hits give low values 0.996 | S. cerevisiae deletion strains, locus YLR221C, strain rsa3, hits give low values 0.992 | S. cerevisiae deletion strains, locus YLR258W, strain gsy2, hits give low values 0.998 | S. cerevisiae deletion strains, locus YLR262C, strain YPT6 (second series), hits give low values 0.953 | S. cerevisiae deletion strains, locus YLR262C, strain YPT6, hits give low values 1.03 | S. cerevisiae deletion strains, locus YLR268W, strain sec22, hits give low values 1.01 | S. cerevisiae deletion strains, locus YLR320W, strain mms22, hits give low values 0.985 | S. cerevisiae deletion strains, locus YLR330W, strain CHS5, hits give low values 1.01 | S. cerevisiae deletion strains, locus YLR342W, strain FKS1 (second series), hits give low values 1.04 | S. cerevisiae deletion strains, locus YLR342W, strain FKS1, hits give low values 0.969 | S. cerevisiae deletion strains, locus YLR357W, strain rsc2, hits give low values 0.962 | S. cerevisiae deletion strains, locus YLR370C, strain arc18, hits give low values 0.989 | S. cerevisiae deletion strains, locus YLR371W, strain rom2, hits give low values 1.02 | S. cerevisiae deletion strains, locus YLR384C, strain iki3, hits give low values 0.999 | S. cerevisiae deletion strains, locus YLR418C, strain cdc73, hits give low values 1.03 | S. cerevisiae deletion strains, locus YML016C, strain PPZ1, hits give low values 1.02 | S. cerevisiae deletion strains, locus YML032C, strain rad52, hits give low values 1.02 | S. cerevisiae deletion strains, locus YML120C, strain ndi1, hits give low values 0.988 | S. cerevisiae deletion strains, locus YML124C, strain tub3, hits give low values 1.02 | S. cerevisiae deletion strains, locus YMR058W, strain fet3, hits give low values 0.985 | S. cerevisiae deletion strains, locus YMR078C, strain ctf18, hits give low values 1.01 | S. cerevisiae deletion strains, locus YMR125W, strain sto1, hits give low values 0.968 | S. cerevisiae deletion strains, locus YMR129W, hits give low values 1.01 | S. cerevisiae deletion strains, locus YMR205C, strain PFK2, hits give low values 0.983 | S. cerevisiae deletion strains, locus YMR223W, strain ubp8, hits give low values 1.01 | S. cerevisiae deletion strains, locus YMR231W, strain pep5, hits give low values 0.999 | S. cerevisiae deletion strains, locus YMR263W, strain SAP30, hits give low values 1.01 and 0.99 | S. cerevisiae deletion strains, locus YMR307W, strain GAS1, hits give low values 1.02 | S. cerevisiae deletion strains, locus YNL067W, strain RPL9B, hits give low values 1.01 | S. cerevisiae deletion strains, locus YNL071W, strain lat1, hits give low values 0.956 | S. cerevisiae deletion strains, locus YNL128W, strain TEP1, hits give low values 1.01 | S. cerevisiae deletion strains, locus YNL153C, strain GIM3, hits give low values 1.01 | S. cerevisiae deletion strains, locus YNL175C, strain NOP13, hits give low values 1 | S. cerevisiae deletion strains, locus YNL183C, strain NPR1, hits give low values 0.981 | S. cerevisiae deletion strains, locus YNL197C, strain WHI3, hits give low values 1.01 | S. cerevisiae deletion strains, locus YNL209W, strain ssb2, hits give low values 0.989 | S. cerevisiae deletion strains, locus YNL224C, strain SQS1, hits give low values 1 | S. cerevisiae deletion strains, locus YNL233W, strain BNI4, hits give low values 1.02 | S. cerevisiae deletion strains, locus YNL248C, strain rpa49, hits give low values 0.983 | S. cerevisiae deletion strains, locus YNL250W, strain rad50, hits give low values 1.02 | S. cerevisiae deletion strains, locus YNL271C, strain bni1, hits give low values 1.01 | S. cerevisiae deletion strains, locus YNL298W, strain CLA4, hits give low values 1.03 | S. cerevisiae deletion strains, locus YNL307C, strain MCK1, hits give low values 1.02 | S. cerevisiae deletion strains, locus YNL322C, strain KRE1 (second series), hits give low values 0.979 | S. cerevisiae deletion strains, locus YNL322C, strain KRE1, hits give low values 1.01 and 1.02 | S. cerevisiae deletion strains, locus YNR049C, strain mso1, hits give low values 0.972 | S. cerevisiae deletion strains, locus YNR052C, strain pop2, hits give low values 1.01 | S. cerevisiae deletion strains, locus YOL006C, strain TOP1, hits give low values 1.04 | S. cerevisiae deletion strains, locus YOL012C, strain htz1 1.32 | S. cerevisiae deletion strains, locus YOL147C, strain pex11, hits give low values 1.02 | S. cerevisiae deletion strains, locus YOR001W, strain rrp6, hits give low values 0.992 | S. cerevisiae deletion strains, locus YOR061W, strain CKA2, hits give low values 1.02 | S. cerevisiae deletion strains, locus YOR069W, strain VPS5, hits give low values 1.01 | S. cerevisiae deletion strains, locus YOR070C, strain gyp1, hits give low values 0.982 | S. cerevisiae deletion strains, locus YOR080W, strain dia2, hits give low values 0.984 | S. cerevisiae deletion strains, locus YOR083W, strain WHI5 (second series), hits give low values 1.02 | S. cerevisiae deletion strains, locus YOR083W, strain WHI5, hits give low values 0.983 | S. cerevisiae deletion strains, locus YOR106W, strain vam3, hits give low values 0.969 | S. cerevisiae deletion strains, locus YOR136W, strain idh2, hits give low values 1.02 | S. cerevisiae deletion strains, locus YOR144C, strain elg1, hits give low values 1.02 | S. cerevisiae deletion strains, locus YOR184W, strain ser1, hits give low values 0.999 | S. cerevisiae deletion strains, locus YOR231W, strain MKK1, hits give low values 1.02 | S. cerevisiae deletion strains, locus YOR265W, strain rbl2, hits give low values 0.997 | S. cerevisiae deletion strains, locus YOR270C, strain vph1, hits give low values 0.995 | S. cerevisiae deletion strains, locus YOR290C, strain snf2, hits give low values 0.982 | S. cerevisiae deletion strains, locus YOR316C, strain cot1, hits give low values 1.02 | S. cerevisiae deletion strains, locus YPL051W, strain arl3, hits give low values 1 | S. cerevisiae deletion strains, locus YPL055C, strain LGE1, hits give low values 1.01 | S. cerevisiae deletion strains, locus YPL078C, strain atp4, hits give low values 0.988 | S. cerevisiae deletion strains, locus YPL106C, strain sse1, hits give low values 0.957 | S. cerevisiae deletion strains, locus YPL240C, strain hsp82, hits give low values 0.992 | S. cerevisiae deletion strains, locus YPL241C, strain CIN2, hits give low values 1.01 and 1 | S. cerevisiae deletion strains, locus YPL256C, strain CLN2, hits give low values 1.08 | S. cerevisiae deletion strains, locus YPR119W, strain clb2, hits give low values 1.01 | S. cerevisiae deletion strains, locus YPR141C, strain kar3, hits give low values 1.03 | S. cerevisiae deletion strains, locus YPR163C, strain tif3, hits give low values 1.02 | S. cerevisiae deletion strains, locus YPR167C, strain met16, hits give low values 1.01 | S. cerevisiae deletion strains, strain wtn01, hits give low values 1.09 | S. cerevisiae strains, strain wild type, hits give low values 1
